Legend:
[1] = system: Human papillomavirus type 1a protein E7 (residues 44-93); assay: small molecules binding HPV E7 44-93 – biochemical, small-molecule microarray, residues 44-93, 635 nm fluorescence, primary screen (AID 1108); conditions: fluorescence 635 nm, higher = more signal;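 also: E7 fragment applied at 1 µg/mL in TBST for 1 h at 4 C; score combines spot fluorescence with its signal to noise ratio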
[2] = hepatitis C replication reporter changes, two-sided – Huh7 cells, luciferase reporter, HCV replication inhibitor project, primary screen (AID 1109); conditions: Huh7 HCV replicon luciferase reporter, 48 h; higher = more signal;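 also: huh7 hepatoma cells harbouring a luciferase neomycin HCV replicon reporter; luciferase luminescence as measure of HCV replicon replication; test concentration not given here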
[3] = target: Left-right determination factor 2 (Homo sapiens) (UniProt O00292); assay: small molecules binding LEFTY2 protein – biochemical, small-molecule microarray, 635 nm fluorescence scan, primary screen (AID 1110); conditions: higher = more signal
[4] = target: Calmodulin-1 (Homo sapiens) (UniProt P0DP23); assay: small molecules binding calmodulin-1 with EGTA – biochemical, small-molecule microarray, Cy5-labelled CALM1, profiling panel (AID 1111); conditions: Cy5-CALM1 binding fluorescence, higher = more signal;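 also: labelled calmodulin applied in Tris saline Tween buffer holding calcium plus EGTA and DTT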
[5] = target: Calmodulin-1 (Homo sapiens) (UniProt P0DP23); assay: small molecules binding Ca-loaded calmodulin-1 – biochemical, small-molecule microarray, Cy5-labelled CALM1, plus calcium, artefact control for SMM control-protein annotation, profiling panel (AID 1112); conditions: Cy5-CALM1 binding fluorescence, higher = more signal;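 also: score merges spot fluorescence with signal to noise from triplicate slides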
[6] = probe aWnt5a binding to arrayed compounds – biochemical, biotinylated probe, 635/667 nm fluorescence, primary screen (AID 1113); conditions: small-molecule microarray, higher = more signal;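 also: score merges 667 nm fluorescence intensity with signal-to-noise per printed feature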
[7] = probe aShh binding to arrayed compounds – biochemical, biotinylated probe, 635/667 nm fluorescence, primary screen (AID 1114); conditions: small-molecule microarray, higher = more signal;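 also: probe is biotin-labelled aShh protein from a stem cell growth factor screen; measures binding of labelled protein to compounds printed on the slide; score merges feature fluorescence at 667 nm with signal-to-noise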
[8] = probe aNog binding to arrayed compounds – biochemical, biotinylated probe, 635/667 nm fluorescence, primary screen (AID 1115); conditions: small-molecule microarray, higher = more signal;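 also: probe is biotinylated aNog protein used at 0.15 µg/mL for 1 h at 4 C; z-score combines 667 nm fluorescence of each spot with its signal to noise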
[9] = target: Torsin-1A-interacting protein 1 (Homo sapiens) (UniProt Q5JTV8); assay: compound microarray binding of lysate hLAP1 – cell lysate, small-molecule microarray, COS7 lysate, 635/667 nm fluorescence, primary screen (AID 1116); conditions: 635 nm fluorescence, higher = more signal
[10] = target: Alpha-bungarotoxin (Bungarus multicinctus) (UniProt P60615); assay: compounds binding labelled alpha-BTX control protein – biochemical, small-molecule microarray, Alexa647 label, 635/667 nm fluorescence, artefact control for SMM control protein annotation, profiling panel (AID 1117); conditions: alpha-BTX-A647 binding fluorescence, higher = more signal
Sequence of Alpha-bungarotoxin (Bungarus multicinctus) (P60615 whole entry, looked up): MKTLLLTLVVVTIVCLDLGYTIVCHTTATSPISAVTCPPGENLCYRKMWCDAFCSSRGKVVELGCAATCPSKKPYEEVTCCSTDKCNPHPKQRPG

Sequence of Left-right determination factor 2 (Homo sapiens) (O00292 whole entry, looked up): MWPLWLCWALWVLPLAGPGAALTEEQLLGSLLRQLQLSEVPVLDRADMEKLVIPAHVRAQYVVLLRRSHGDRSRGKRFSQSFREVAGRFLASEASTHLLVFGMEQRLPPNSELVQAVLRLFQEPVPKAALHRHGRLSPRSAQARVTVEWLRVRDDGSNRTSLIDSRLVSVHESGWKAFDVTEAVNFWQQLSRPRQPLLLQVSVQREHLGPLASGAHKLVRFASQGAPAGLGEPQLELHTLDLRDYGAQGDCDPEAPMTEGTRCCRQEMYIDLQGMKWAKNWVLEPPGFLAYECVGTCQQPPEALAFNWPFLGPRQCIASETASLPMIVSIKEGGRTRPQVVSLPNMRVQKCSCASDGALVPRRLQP
Sequence of Torsin-1A-interacting protein 1 (Homo sapiens) (Q5JTV8 whole entry, looked up): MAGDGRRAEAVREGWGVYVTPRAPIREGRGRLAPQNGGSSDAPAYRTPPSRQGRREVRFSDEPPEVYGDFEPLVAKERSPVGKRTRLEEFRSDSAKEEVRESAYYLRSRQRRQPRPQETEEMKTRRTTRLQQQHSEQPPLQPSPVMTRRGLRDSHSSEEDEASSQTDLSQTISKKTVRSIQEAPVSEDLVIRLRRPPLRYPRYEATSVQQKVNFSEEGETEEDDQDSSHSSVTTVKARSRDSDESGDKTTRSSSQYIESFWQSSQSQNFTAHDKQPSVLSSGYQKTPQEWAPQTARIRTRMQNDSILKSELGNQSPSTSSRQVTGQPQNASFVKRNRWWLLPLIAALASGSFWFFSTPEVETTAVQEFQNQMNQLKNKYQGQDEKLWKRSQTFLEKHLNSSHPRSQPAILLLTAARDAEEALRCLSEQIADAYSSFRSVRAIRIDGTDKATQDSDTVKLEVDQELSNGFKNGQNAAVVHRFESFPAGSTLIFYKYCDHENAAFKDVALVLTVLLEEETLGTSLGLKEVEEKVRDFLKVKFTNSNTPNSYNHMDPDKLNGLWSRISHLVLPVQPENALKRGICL

Row | Compound | composite z-score [1] | z-score [2] | composite z-score [3] | composite z-score [4] | composite z-score [5] | composite z-score [6] | composite z-score [7] | composite z-score [8] | composite z-score [9] | composite z-score [10]
1 | CCCCCCCCCCC(O)C1C=CC2C(=O)N(C)C(=O)C2N1Nc1ccccc1 (stereo not given) | 0.164 | -0.28 | -2.42 | 0.194 | 1.19 | -0.252 | -0.121 | 0.101 | 0.504 | -0.868
2 | Cc1c(NC(=O)/C(C#N)=C/C=C/c2ccc([N+](=O)[O-])cc2)c(=O)n(-c2ccccc2)n1C | 0.572 | -1.71 | 0.328 | 1.97 | 0.72 | -0.0792 | -0.0769 | 0.457 | 1.37 | 1.13
3 | O=C1C2C=CC(C(O)C(c3ccccc3)c3ccccc3)N(Nc3ccccc3F)C2C(=O)N1c1ccccc1 (stereo not given) | 1.45 | -0.942 | 0.407 | 1.04 | 0.713 | 0.0182 | 0.108 | 0.686 | 0.855 | 0.451
4 | C#CCN(C(=O)OC(C)(C)C)[C@H](CO)c1ccccc1 | 0.486 | 0.712 | 0.353 | -0.528 | -0.964 | -0.18 | -0.138 | -0.141 | 0.391 | 0.0876
5 | CN1C(=O)C2C=CC(C(O)COCc3ccccc3)N(Nc3ccc([N+](=O)[O-])cc3[N+](=O)[O-])C2C1=O (stereo not given) | 0.826 | -0.295 | -0.759 | -0.528 | -0.626 | 0.173 | -0.328 | 0.702 | 0.503 | 0.814
6 | COc1ccc(C(O)C2C=CC3C(=O)N(c4ccccc4)C(=O)C3N2Nc2ccccc2F)c2ccccc12 (stereo not given) | 0.459 | -0.673 | 0.903 | 2.6 | 0.994 | 0.416 | 0.425 | 1.26 | 1.28 | 2.12
7 | CC(C)(C)OC(=O)N1[C@@H](C=C(Br)Br)COC1(C)C | 0.943 | -0.213 | 0.514 | -0.177 | -0.41 | -0.0944 | -0.167 | 0.0051 | 1.29 | 0.398
8 | O=C1NC(=O)C2C1C=CC(C(O)c1ccc(F)cc1)N2Nc1ccc(Cl)cc1Cl (stereo not given) | 0.379 | -0.659 | -0.752 | 0.805 | 1 | -0.0403 | 0.867 | 0.993 | 0.68 | 0.712
9 | C=CCNC(=O)[C@@H]1[C@H]2C(=O)O[C@H](c3ccccc3)[C@H](c3ccccc3)N2[C@H](c2ccc(OCCO)cc2)[C@@]12C(=O)Nc1ccc(C#CCNC(N)=O)cc12 | 1.24 | -0.658 | -0.463 | 1.47 | 0.472 | -0.0051 | -0.349 | -0.361 | 0.0307 | 0.782
10 | COC(=O)c1ccc(OC)c(/C=C\CC(OC(=O)c2ccncc2)c2ccccc2)c1 (stereo not given) | -0.734 | -1.91 | 0.684 | -1.05 | 0.157 | -0.101 | -0.206 | -0.183 | 0.187 | 2.12
11 | C=CCNC(=O)[C@H]1[C@@H]2C(=O)O[C@@H](c3ccccc3)[C@@H](c3ccccc3)N2[C@@H](c2ccc(OCCO)cc2)[C@]12C(=O)N(C(=O)OCCOC)c1ccc(C#CCC(C(=O)OC)C(=O)OC)cc12 | 1.41 | -1.54 | 0.158 | 1.58 | 0.81 | 0.291 | 2.08 | 1.42 | 2.68 | 1.63
12 | COCCOC(=O)N1C(=O)[C@@]2(c3cc(C#CC4(O)CCCCCC4)ccc31)[C@H](C(N)=O)[C@H]1C(=O)O[C@H](c3ccccc3)[C@H](c3ccccc3)N1[C@@H]2c1ccc(OCCO)cc1 | 0.688 | -2.61 | 0.73 | 1.49 | 0.527 | -0.0364 | 0.407 | 0.176 | 0.883 | 1.61

— PubChem BioAssay
